# hgDAF-12 ag = hgDAF-12 agonism, primary luciferase screen. HEK293 GAL4-hgDAF12 UAS-luciferase reporter, agonist luminescence; normalized to butyrate control. activation, % at 6.8 µM. 370,000 tested, 1.8% active;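 active = activation above a cutoff set at the mean of all screened compounds plus 3 SD, cut at about 10% in these data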;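 also: 0% = DMSO wells and 100% = sodium butyrate wells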
# DAX1 inh-1 = DAX1 (NR0B1) inhibition, primary screen. AID 652010. 370,000 tested, 1.1% active. inhibition, % at 6.8 µM. HEK293T StAR-luciferase reporter, SF-1/DAX-1 repression relief;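 active = inhibition above the mean over all tested compounds plus 3 SD, cut at about 3.6% in these data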;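 also: 0% = DAX-1 cells with DMSO and 100% = cells lacking DAX-1 with DMSO; higher inhibition means more luminescence from relief of DAX-1 repression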
# GAA850 FXN act = activators of GAA850 frataxin (FXN) promoter; HEK293 lucGAA850 FXN promoter luciferase reporter, 24 h; percent of 10 µM SAHA response; 360,000 tested, 0.56% active; activation, % at 6 µM;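 active = activation above the average of all compounds screened plus 3 SD, cutoff fixed separately per campaign, cut at about 7.5% in these data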;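 also: 0% = DMSO wells and 100% = 10 µM SAHA wells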
# DAX1 inh-2 = NR0B1 (DAX1) inhibition. P51843. HEK293 Gal4-DAX1 luciferase reporter, luminescence. inhibition, % at 6.75 µM. 340,000 tested, 0.99% active;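 active = inhibition above the mean over all tested compounds plus 3 SD, cut at about 4.2% in these data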;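 also: 0% = DAX1-transfected cells with DMSO and 100% = empty-vector control cells with DMSO; inhibition shows as a rise in luminescence from relieved DAX1 repression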
# ssDAF12 agonist = activators of S. stercoralis DAF-12 nuclear receptor | HEK293 ssDAF-12/GRIP1 lit1-tk-luc reporter, luminescence; % of 3 µM dafachronic acid response | activation, % at 6.8 µM | 370,000 tested, 1% active | AID 652126;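 active = activation above the mean over all tested compounds plus 3 SD, cut at about 0.9% in these data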;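 also: 0% = DMSO-only wells and 100% = 3 µM delta7-dafachronic acid wells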
# hcDAF12 agonist = H. contortus DAF-12 activation, primary screen; AID 652067; 370,000 tested, 1.4% active; HEK293 hcDAF-12 lit1-tk-luc reporter, luminescence; 0% DMSO, 100% Δ7-dafachronic acid; activation, % at 6.8 µM;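 active = activation above the mean of all tested compounds plus 3 SD, cut at about 5.5% in these data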;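 also: 100% = response to 3 µM Δ7-dafachronic acid high control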
# DAX1 inh confirm = NR0B1 (human) inhibition, confirmation | shares compounds with DAX1 inh-1 | HEK293T StAR-promoter luciferase reporter, SF-1/DAX-1 repression | inhibition, % at 6.8 µM | 2,400 tested, 87% active | AID 652134;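 active = inhibition above the average of every tested compound plus 3 SD, cut at about 3.8% in these data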;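 also: 0% = DAX-1 cells with DMSO and 100% = no DAX-1 control cells with DMSO; active compounds raise luminescence by relieving repression of the StAR reporter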
# Target sequence (P51843 whole entry, looked up): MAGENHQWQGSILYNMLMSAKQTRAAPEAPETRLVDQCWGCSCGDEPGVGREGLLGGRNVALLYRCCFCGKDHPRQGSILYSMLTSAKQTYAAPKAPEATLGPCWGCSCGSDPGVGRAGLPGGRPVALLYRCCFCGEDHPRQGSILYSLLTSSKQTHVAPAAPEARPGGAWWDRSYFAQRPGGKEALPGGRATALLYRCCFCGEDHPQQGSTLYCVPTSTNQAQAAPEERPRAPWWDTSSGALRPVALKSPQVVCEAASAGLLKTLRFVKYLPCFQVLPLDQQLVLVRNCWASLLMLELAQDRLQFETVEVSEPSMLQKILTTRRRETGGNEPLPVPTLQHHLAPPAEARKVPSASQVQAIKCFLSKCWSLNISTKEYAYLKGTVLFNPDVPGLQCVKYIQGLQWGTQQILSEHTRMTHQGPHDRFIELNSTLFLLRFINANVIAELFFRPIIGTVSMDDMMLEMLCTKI
# SF1 mutant ctr = nonselective inhibitor or artifact in SF-1 mutant DAX1 counter-screen; shares compounds with DAX1 inh-1; HEK293 StAR-luciferase, SF-1 AF2 mutant, luminescence; inhibition, % at 6.8 µM; 2,400 tested, 78% active; AID 652136;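 active = inhibition above the mean of all tested compounds plus 3 SD, cut at about 3% in these data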;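 also: 0% = DAX-1 transfected cells with DMSO and 100% = cells without DAX-1 with DMSO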
# Active calls of the source: *; nt = no result shown. Hits are enriched below; roughly 4.5% of the tested compounds scored in any of these assays.
SMILES,hgDAF-12 ag,DAX1 inh-1,GAA850 FXN act,DAX1 inh-2,ssDAF12 agonist,hcDAF12 agonist,DAX1 inh confirm,SF1 mutant ctr
COc1ccc(Cn2cc(CN3[C@@H](Cc4ccccc4)COc4cc(Br)ccc4S3(=O)=O)nn2)cc1,1,-1,nt,nt,-1,-2,nt,nt
O=C(NCC1CCCO1)c1nn2c(C(F)(F)F)cc(-c3cccs3)nc2c1Br (configuration not stated),-3,1,1,2,-1,-2,nt,nt
O=C(CCc1ccccc1)N[C@H]1[C@@H](OC(=O)c2ccc([N+](=O)[O-])cc2)CCC[C@]12C(=O)N(Cc1ccccc1)c1ccccc12,2,1,nt,nt,-1,-1,nt,nt
Fc1ccc(/C=N/Nc2ncnc3nc[nH]c23)cc1F,1,1,5,1,-1,0,nt,nt
CCOC(=O)/C=C(\C)Sc1cc(=O)oc2ccccc12,-4,-2,-10,-3,-2,0,nt,nt
Cc1nc2cc(NC(=O)Nc3nccs3)ccc2n1C,11*,4.6*,4,1,0,4,15*,8.5*
O=C(NCC1CCCO1)c1cc2ccccc2cc1O (configuration not stated),6,5.0*,1,3,0,2,6.1*,4.3*
O=C(C1CCC1)N1CCc2cc(S(=O)(=O)N3CCN(c4ccccc4F)CC3)ccc21,4,0,nt,nt,0,-1,nt,nt
COc1ccccc1N1CCN(C(=O)c2ccc3c(c2)nc(C)n3-c2cc(OC)c(OC)c(OC)c2)CC1,-1,-1,nt,nt,-2,-1,nt,nt
COC(=O)C1=C(C)NC2=C(C(=O)CCC2)C1c1coc2ccccc2c1=O (configuration not stated),1,-1,1,-1,0,2,nt,nt
CSc1ccc(C2C(C(=O)c3ccco3)=C(O)C(=O)N2c2nnc(SC)s2)cc1 (configuration not stated),12*,6.4*,5,-1,-1,4,3,3.1*
O=C(OCC#CCSc1nnc(-c2ccc(Cl)cc2)o1)c1ccc(F)cc1,3,nt,nt,nt,-1,0,nt,nt
COc1ccc(-c2cc(C(=O)N3CCCc4ccccc43)no2)cc1,5,0,2,0,-2,0,nt,nt
COc1ccc(Nc2cccccc2=O)cc1,7,2,4,0,-2,-1,nt,nt
CC(C)(C)NC(=O)C(c1ccc(-c2ccccc2)cc1)n1c(=O)c(-c2cc3ccccc3[nH]2)nc2ccccc21 (configuration not stated),5,4.9*,nt,nt,1.4*,5,4.4*,4.6*
COc1cc(C2N=C(c3ccccc3)NO2)cc(Br)c1O (configuration not stated),4,0,4,-1,0,1,nt,nt
CCCCN(C)CCNC(=O)CN1C(=O)CSc2ccc(S(=O)(=O)N3CCCC3)cc21,2,7.2*,1,1,-1,0,3,1
CCOC(=O)CCc1c(C)nc2cc(-c3ccc(Cl)cc3)[nH]n2c1=O,1,1,-1,-1,-1,-1,nt,nt
C=CCN1C(=O)[C@@H](CC(=O)NCc2cccc3ccccc23)[C@]2(C(=O)OC)CCCCC=C12,-6,0,nt,nt,-2,0,nt,nt
Cc1cccc(-c2noc(CCC(=O)N3CCN(c4cc(C)ccc4C)CC3)n2)c1,10,6.3*,2,3,0,2,6.0*,3.9*
COc1ccc(O)c(C(=O)CC(=O)c2cccnc2)c1,10,6.5*,2,4,0,2,7.3*,6.9*
CC[C@@H](C)[C@H](C(CC(=O)N1CCCC1[C@@H](OC)[C@H](C)C(=O)N[C@H](Cc1ccccc1)c1nccs1)OC)N(C)C(=O)[C@H](NC(=O)[C@@H](C(C)C)N(C)C)C(C)C (some centres not stated),-8,7.7*,1,4,1,0,30*,-6
O=C(Nc1ccc(Cl)cc1[N+](=O)[O-])c1ccc2c(c1)OCCO2,6,4.7*,6,0,-1,2,10*,4.2*
Cc1ccc(CNC(=O)Cc2noc3ccccc23)cc1,11*,9.5*,4,0,0,3,8.2*,4.8*
COc1ccc(OCCOC(=O)CNC(=O)c2ccc(Cl)cc2Cl)cc1,4,1,2,2,-1,-1,nt,nt
SMILES,hgDAF-12 ag,DAX1 inh-1,GAA850 FXN act,DAX1 inh-2,ssDAF12 agonist,hcDAF12 agonist,DAX1 inh confirm,SF1 mutant ctr
O=C(Nc1nccs1)c1c(O)c2c([nH]c1=O)CCCC2,7,0,3,0,0,2,nt,nt
COc1cccc(-c2nnc(-c3ccc4ccccc4c3)o2)c1,10,5.5*,4,3,0,4,15*,6.1*
Cc1ccc(CN2CC(C(=O)Nc3ccncc3)CC2=O)cc1 (configuration not stated),0,0,0,0,-1,1,nt,nt
O=C(NN=Cc1ccc(O)cc1)c1cc(-c2ccc(Cl)cc2)n[nH]1,0,0,nt,nt,-2,-3,nt,nt
O=C(NC1CCCC1)c1cc(-c2ccccc2O)on1,10,2,4,3,-1,2,nt,nt
Cc1ccc(Cc2c(-c3ccc(F)cc3)nc3ccc(Cl)cn23)cc1,3,2,1,3,1,1,nt,nt
CCCn1c2ccccc2c2cnn(CC(=O)NCCCN3C(C)CCCC3C)c(=O)c21 (configuration not stated),2,5.6*,2,-1,-1,0,-1,-1
CC(C)(C)OC(=O)N1CCC(C(=O)Nc2ccc3c(c2)CCC3)CC1,12*,4.7*,6,1,0,2,4.7*,3
O=C(Nc1ncc([N+](=O)[O-])s1)c1ccco1,8,6.5*,3,1,1,4,5.7*,6.2*
CCOC(=O)N1CCC(NC(=O)c2ccc3c(c2)N=C(C)c2c(C)ccc(C)c2S3)CC1,-1,9.0*,0,0,-1,-2,15*,-6
COC(=O)[C@]12C[C@H](CC(=O)N3CCCC3)C(=O)N(Cc3ccccc3)C1=C[C@H](C1CCCC1)O[C@@H]2C,1,-1,nt,nt,-1,-2,nt,nt
Nc1ncnc2c1ncn2[C@@H]1O[C@H](C(=O)N[C@@H](CCc2ccccc2)C(=O)N2CCN(CC(=O)N3CCCC3)CC2)[C@@H](O)[C@H]1O,2,0,nt,nt,-1,2,nt,nt
O=C(Nc1ccc(F)c(Cl)c1)N1CCCCCC1,5,4.7*,4,1,0,1,5.2*,5.8*
Cc1ccc2nc(NC(=O)/C=C/c3ccc4c(c3)OCO4)sc2c1,-3,0,-3,1,0,-2,nt,nt
C=CCN(C)CC#Cc1ccc(C)cc1,-2,1,nt,nt,-1,-1,nt,nt
Cc1nc(-c2cccc(NC(=O)c3ccco3)c2)cs1,3,4.7*,1,0,-1,-2,2,0
Nc1nc2ccc(Cl)cc2[nH]1,0,0,1,-1,0,2,nt,nt
COC(=O)c1ccc(-c2cc3onc(-c4ccccc4)c3c(=O)n2C)cc1,1,0,3,2,0,0,nt,nt

# Screening data as filed in PubChem.
